This note sets out measurements from PubChem BioAssay (EPA / NIEHS).

Records with an inconclusive call do not appear. The source made the active and inactive calls. Rule for the calls: active = hit-call score of the fitted dose curve at least 0.9, where 1 is the maximum; inconclusive = response in the unintended direction; inactive = score below 0.9.

Sequence of Estrogen receptor (Homo sapiens) (P03372 whole entry, looked up): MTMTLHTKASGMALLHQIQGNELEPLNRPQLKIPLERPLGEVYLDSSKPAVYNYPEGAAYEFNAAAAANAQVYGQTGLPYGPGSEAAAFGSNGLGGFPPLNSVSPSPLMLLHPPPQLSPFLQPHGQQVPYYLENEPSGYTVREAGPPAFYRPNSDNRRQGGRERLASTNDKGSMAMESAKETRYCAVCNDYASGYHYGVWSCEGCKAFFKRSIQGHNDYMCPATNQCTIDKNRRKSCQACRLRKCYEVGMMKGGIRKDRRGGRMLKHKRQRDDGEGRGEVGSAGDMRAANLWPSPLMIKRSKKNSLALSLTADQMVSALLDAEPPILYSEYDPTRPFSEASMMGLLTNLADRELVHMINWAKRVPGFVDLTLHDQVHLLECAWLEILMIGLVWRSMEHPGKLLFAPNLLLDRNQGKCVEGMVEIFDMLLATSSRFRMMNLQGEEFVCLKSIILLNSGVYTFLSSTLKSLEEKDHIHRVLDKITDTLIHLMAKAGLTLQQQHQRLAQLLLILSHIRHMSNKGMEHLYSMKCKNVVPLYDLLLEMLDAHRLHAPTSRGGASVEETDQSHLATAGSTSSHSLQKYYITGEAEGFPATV

The target in this assay is Estrogen receptor (Homo sapiens) (UniProt P03372). In words: CCTE_Deisenroth_AIME_384WELL_LUC_Inactive: CCTE's 384-well Estrogen Receptor Transactivation Assay without AIME metabolic competence (ERTA luciferase; metabolism negative), Deisenroth Lab (AID 2284038).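 Note: hits raise estrogen receptor luciferase signal so potencies reflect agonists.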 Here is the method:
CCTE_Deisenroth_AIME_384WELL (AIME metabolism assay) is a cell-based, single-readout assay that uses VM7Luc4E2, a human mammary gland/breast cell line, with measurements taken at 24 hour after chemical dosing in a 384-well plate.CCTE_Deisenroth_AIME_384WELL_LUC_Inactive is one of four assay components measured or calculated from the CCTE_Deisenroth_AIME_384WELL assay. It is designed to make measurements of luciferase induction, a form of inducible reporter, as detected with bioluminescence signals by luciferase-coupled ATP quantitation technology.CCTE_Deisenroth_AIME_384WELL_LUC_Inactive is a component of the CCTE_Deisenroth_AIME_384WELL assay that measures the effect of retroftting the VM7Luc ERTA assay with the Alginate Immobolization of Metabolic Enzymes (AIME) metabolism method. AIME is optimized to impart phase I hepatic metabolism using phenobarbital/beta-naphthoflavone induced hepatic S9 from male Sprague Dawley rats. Parent chemicals are incubated for 2 hours in the AIME assay prior to transfer to the VM7Luc ERTA assay plate. […] This endpoint evaluates reporter induction in metabolism negative mode. Using a type of inducible reporter in VM7Luc cells, gain-of-signal activity can be used to understand changes in the reporter gene as they relate to xenobiotic metabolism and the gene ESR1. This assay endpoint, CCTE_Deisenroth_AIME_384WELL_LUC_Inactive, was analyzed in the positive analysis fitting direction relative to 17beta-estradiol as the positive control in the ERTA assay. To generalize the intended target to other relatable targets, this assay endpoint is annotated to the nuclear receptor intended target family, where the subfamily is steroidal.
The AIME procedure consists of a preparative "pre-stamping" step using a barium chloride/poly-L-lysine (PLL) solution followed by "stamping" the lid in alginate-hepatic S9 (metabolism positive) or alginate-water (metabolism negative) to form microspheres. Once stamping is completed, the AIME lids are placed in duplicate microplates (metabolism positive or negative) containing chemical solutions and incubated for two hours to facilitate metabolic reactions. The conditioned medium, containing parent chemical or metabolites, is then transferred to the cell-based VM7Luc Estrogen Receptor Transactivation Assay (ERTA) for 24 hours. A typical experimental design tests a 10-point concentration series (0.002 - 200 uM) for 8 compounds (96-well format)1 or 32 compounds (384-well format)2 in single technical replicate. AIME assay controls include trans-stilbene (bioactivated control) and ethylparaben (bioinactivated control). ERTA assay plate controls include 17-beta estradiol (positive control) and DMSO (solvent control). Experiments typically comprise a minimum of four experimental replicates (n=4).
The AC50 is the midpoint of the concentration-response curve, whichever way the signal moves. On to `OCCOc1ccccc1`, for which the concentration at half-maximal activity (AC50) is 43.5 µM (active).
In the case of `CCOC1Oc2ccc(OS(C)(=O)=O)cc2C1(C)C` (stereo not drawn), the compound was classed as inactive.
Regarding `Cc1[nH]c(=O)n(C(C)(C)C)c(=O)c1Cl`, the call was inactive.
For the compound `CCC(C)Nc1c([N+](=O)[O-])cc(C(C)(C)C)cc1[N+](=O)[O-]` (stereo not drawn), the half-maximal activity concentration (AC50) is 12.4 µM (active).
Regarding `CNC(=O)/C=C(\C)OP(=O)(OC)OC`, the result was inactive.
On the same count and under the same terms, the value for `CCc1ccc(C(=O)NN(C(=O)c2cc(C)cc(C)c2)C(C)(C)C)cc1` was “inactive”; that for `COP(=O)(OC)OC=C(Cl)Cl` was “inactive”; that for `CCCN(CCC)c1c([N+](=O)[O-])cc(C(F)(F)F)cc1[N+](=O)[O-]` was “inactive”.
Same read-out and setting: in the case of `Clc1ccccc1-c1nnc(-c2ccccc2Cl)nn1` it was “inactive”; in that of `C[C@H]1[C@H](c2ccc(Cl)cc2)SC(=O)N1C(=O)NC1CCCCC1`, “inactive”.
With `O=S1OCC2C(CO1)C1(Cl)C(Cl)=C(Cl)C2(Cl)C1(Cl)Cl` (stereo not drawn), the half-maximal activity concentration (AC50) was 12 µM (active).
For the compound `CNC(=O)Oc1cccc(N=CN(C)C)c1`, the outcome was inactive.
On to `CNC(=O)Oc1ccccc1OC(C)C`, for which the compound was classed as inactive.
